# From PubChem BioAssay (NCI)
# This is part of a sample that, as a whole, favours compounds with a hit. Of some 83,000 tested, about 20% had one in any assay.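 Single-dose data. Exposure time 48 hours. Values below 10 considered active.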 Unmarked numbers belong to inactive results. The source made the active and inactive calls.
# What was measured:
# Experiment in all cases: NCI-60 one-dose screen, 48 h (100 = growth as untreated, 0 = no growth, -100 = all killed)
# [1] = system: HT29 colon; settings: 10 µM unless noted
# [2] = system: SNB-75 CNS; settings: 10 µM unless noted
# [3] = system: SNB-19 CNS; settings: 10 µM unless noted
# [4] = system: U251 CNS; settings: 10 µM unless noted
# [5] = system: PC-3 prostate; settings: 10 µM unless noted
# [6] = system: SK-MEL-5 melanoma; settings: 10 µM unless noted
# [7] = system: UACC-62 melanoma; settings: 10 µM unless noted
# [8] = system: SK-MEL-2 melanoma; settings: 10 µM unless noted
# [9] = system: EKVX NSCLC; settings: 10 µM unless noted
# [10] = system: SN12C renal; settings: 10 µM unless noted
# [11] = system: UO-31 renal; settings: 10 µM unless noted
# [12] = system: TK-10 renal; settings: 10 µM unless noted
# [13] = system: ACHN renal; settings: 10 µM unless noted
# [14] = system: CAKI-1 renal; settings: 10 µM unless noted
# [15] = system: A498 renal; settings: 10 µM unless noted
# [16] = system: CCRF-CEM leukemia; settings: 10 µM unless noted
# [17] = system: MOLT-4 leukemia; settings: 10 µM unless noted
# [18] = system: SR leukemia; settings: 10 µM unless noted
# [19] = system: LOX IMVI melanoma; settings: 10 µM unless noted
# [20] = system: SK-MEL-28 melanoma; settings: 10 µM
SMILES,growth [1],growth [2],growth [3] [%],growth [4],growth [5],growth [6],growth [7],growth [8],growth [9],growth [10],growth [11],growth [12],growth [13],growth [14],growth [15],growth [16],growth [17],growth [18],growth [19],growth [20]
Cc1cc2c(c(C)c1Cl)C(=O)/C(=C/c1cccc([N+](=O)[O-])c1)O2,95.4%,102%,96.8,93%,100%,96.6%,82%,97.7%,98.3%,96.9%,96.2%,129%,107%,91.6%,95.6%,102%,90.5%,85.5%,,
NCCNc1nc2ccc(F)cc2c2c(=O)c3cc(F)ccc3sc12,-39.5% (active),39.9%,64.6,24.1%,45%,,84.2%,91.5%,75.9%,46.3%,35.6%,59.1%,31.6%,22.5%,41.2%,20.7%,5.51% (active),,-90.8% (active),91%
Cc1ccc(Cn2c(N3CCC(C(=O)NCc4cccs4)CC3)nc3ccccc32)cc1,48.6%,77.5%,112,73.9%,39.8%,92%,101%,101%,,87.9%,65%,95.7%,98.5%,89.1%,62.4%,8.48% (active),21.6%,-37% (active),,98.1%
O=C(Nc1ccc(I)cc1F)c1cc(F)ccc1O,25.6%,-20.7% (active),16.8,-16.8% (active),3.39% (active),,-21.9% (active),-35.8% (active),5.82% (active),0.104% (active),6.41% (active),-0.353% (active),2.56% (active),-24.8% (active),-58.9% (active),6.38% (active),-16.4% (active),,0.316% (active),-5.23% (active)
N#C/C(=C\c1c(-c2ccccc2)[nH]c2ccccc12)S(=O)(=O)c1ccccc1,18.3%,12.4%,40.3,33.4%,5.37% (active),11.6%,34.3%,46.6%,61.7%,54%,51.2%,69.4%,59.4%,41.5%,24.2%,,33.7%,17.9%,,
CCN1CCN(c2cc(C)c3cc(NC(=O)c4ccc(OC)c(OC)c4)ccc3n2)CC1,13%,66.9%,58.1,45.6%,49.2%,19.4%,27.3%,50.7%,,44.7%,54%,57.6%,58.4%,48.1%,-3.67% (active),7.94% (active),16.2%,1.64% (active),,51.9%
COc1ccc(C(=O)Nc2ccc3nc(N4CCCCC4)cc(C)c3c2)cc1OC,20.8%,102%,109,69.3%,45.1%,88.1%,98.5%,119%,,88.8%,98.7%,104%,94.9%,88.4%,35.5%,54.8%,49%,33.1%,,94.5%
O=c1oc2ccc(I)cc2c(=O)n1-c1ccc(Br)cc1F,50%,-18.9% (active),18.2,0.297% (active),1.7% (active),,-14.7% (active),-27.7% (active),7.21% (active),0.636% (active),5.6% (active),0.987% (active),1.01% (active),-17.8% (active),-62.2% (active),8.26% (active),3.69% (active),,11.2%,2.3% (active)
FC(F)(F)c1cccc(Nc2nc(-c3ccccc3)nc3ncccc23)c1,15%,91.4%,100,58.3%,6.17% (active),-91.4% (active),-50.6% (active),104%,,75.8%,82.4%,94.2%,76.2%,40.4%,-4.48% (active),-21.6% (active),7.45% (active),-37.4% (active),,-84.6% (active)
Cc1ccc2nc(NC(=O)CSC(=S)N3CCN(c4ccccc4)CC3)sc2c1,96.6%,97.1%,96.9,86.3%,95.5%,95.4%,,96.1%,109%,99%,88.2%,108%,100%,,108%,,111%,98.7%,-65% (active),107%
C=C(C)CCC(C)N1CCC(N2CCC(C(=O)NCCc3ccccc3)CC2)CC1 (stereo not drawn),39.3%,105%,102,77.4%,59.7%,10.9%,68.9%,99.3%,,57.5%,78.2%,114%,,89.1%,72%,45.5%,42.9%,4.33% (active),,90%
O=C(CCc1nnc2sc(COc3ccccc3)nn12)c1nc2ncccc2[nH]1,106%,79.8%,100,101%,96.5%,,91.8%,102%,102%,96.3%,69%,124%,107%,84.4%,66.8%,118%,113%,,91.8%,107%
O=c1oc2ccc(F)cc2c(=O)n1-c1ccc(Br)cc1F,32.6%,-15.7% (active),17.1,2.06% (active),-2.97% (active),,-6.65% (active),-30.2% (active),7.09% (active),-4.08% (active),5.26% (active),3.34% (active),2.25% (active),-14.8% (active),-55.4% (active),11.1%,-7.7% (active),,13.5%,11.1%
Nc1ccn(C2O[C@H](CO)[C@@H](O)[C@H]2O)c(=O)n1 (stereo partly drawn),106%,76.9%,101,48.9%,85.6%,89.9%,95.9%,110%,,54.9%,100%,125%,79.5%,91.3%,106%,29.2%,57.1%,2.99% (active),,76.4%
COc1ccc(/C=C/C(=O)c2ccc3cc(OC)c(OC)cc3c2)cc1OC,6.78% (active),49.7%,71.9,22.8%,42%,36.7%,57.6%,83.6%,,32.2%,27.7%,65.1%,55.4%,30.2%,70.9%,32.8%,30.7%,3.83% (active),,96.3%
O=C1c2cc(I)ccc2Oc2cc([N+](=O)[O-])ccc2N1c1ccc(Cl)cc1F,83.9%,75.4%,90.5,79.3%,78.7%,,76.8%,85.4%,93.5%,90.8%,63.6%,120%,90.3%,63.9%,91.4%,76.8%,56.6%,,86.7%,97.3%
O=C(Nc1ccc(Cl)cc1F)c1cc(I)ccc1O,103%,16.5%,18.9,9.91% (active),44%,,-1.26% (active),-19.3% (active),77%,29.5%,34%,15.8%,34.3%,22.8%,-28.2% (active),29.9%,31.7%,,19%,18.5%
